HPGD block: blocks human HPGD enzyme activity. AID 894. purified HPGD, NADH fluorescence kinetic, PGE2 substrate. P15428. Potency, µM, without a hit: at the highest dose activity change, negative = inhibition, hits mostly inhibitors. 150,000 tested, 4.3% active; also: potency is read from the fitted curve at half-maximal effect
Target sequence (P15428 whole entry, looked up): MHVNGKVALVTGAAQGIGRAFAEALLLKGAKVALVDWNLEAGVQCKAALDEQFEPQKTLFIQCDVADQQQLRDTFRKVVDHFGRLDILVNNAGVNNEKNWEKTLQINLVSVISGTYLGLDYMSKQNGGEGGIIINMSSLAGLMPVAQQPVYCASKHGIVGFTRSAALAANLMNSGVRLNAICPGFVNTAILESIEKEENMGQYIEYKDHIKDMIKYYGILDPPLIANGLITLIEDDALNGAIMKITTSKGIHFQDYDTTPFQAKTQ
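20 nM HPGD preincubated 15 min at room temperature with compound in 50 mM Tris-HCl pH 8, 0.01% Tween 20. Started with 1 mM NAD+ and 30 uM prostaglandin E2; NADH fluorescence (360/450 nm) read 5 times over 30-s intervals, last minus first.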
PNC inhibitor: inhibitors of perinucleolar compartment assembly; activity change (PNC), negative = inhibition, % at 10 µM; PC3M PTB-GFP, PNC prevalence imaging, 16 h; stronger effect = lower value; 140,000 tested, 3.1% active;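 active = readout at or below -70, meaning at least 70% loss of cells showing the perinucleolar compartment, a nuclear body marking cancer cells; inconclusive = readout between -30 and a set limit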;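 also: plate controls were DMSO wells for no effect and camptothecin positive control wells for full effect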
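Read-out is percentage of cells bearing a perinucleolar compartment, from automated 20x imaging of fixed, Hoechst-stained PC3M PTB-GFP cells. Cells were seeded 4 h, then exposed 16 h to compound (23 nl of library stock) in duplicate plates.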
ALDH1A1 inh: blocks purified human ALDH1A1 activity; AID 1030; Potency, µM (series often up to 75.3 µM), for the others: at the top dose activity, negative = inhibition, usual class: inhibitors; 220,000 tested, 7.3% active; Purified ALDH1A1, NADH fluorescence, propionaldehyde substrate; P00352;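 also: potency is read from the fitted curve at half-maximal effect; plate controls were no enzyme wells and a reference inhibitor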
Target sequence (P00352 whole entry, looked up): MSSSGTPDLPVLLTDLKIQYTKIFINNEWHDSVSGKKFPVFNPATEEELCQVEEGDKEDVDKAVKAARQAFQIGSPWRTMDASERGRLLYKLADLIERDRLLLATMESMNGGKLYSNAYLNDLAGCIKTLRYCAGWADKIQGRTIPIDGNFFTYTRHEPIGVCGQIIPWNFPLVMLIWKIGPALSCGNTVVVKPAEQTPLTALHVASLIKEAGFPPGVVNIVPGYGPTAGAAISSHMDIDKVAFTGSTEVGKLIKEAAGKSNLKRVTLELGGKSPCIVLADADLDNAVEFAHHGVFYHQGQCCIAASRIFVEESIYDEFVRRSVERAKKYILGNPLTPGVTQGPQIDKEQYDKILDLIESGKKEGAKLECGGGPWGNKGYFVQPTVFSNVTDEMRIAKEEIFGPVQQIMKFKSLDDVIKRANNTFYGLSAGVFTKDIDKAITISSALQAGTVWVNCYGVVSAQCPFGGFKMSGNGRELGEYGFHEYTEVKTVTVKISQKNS
IMPase Li inh: cell-permeable IMPase inhibitors with lithium potentiation; CHO-M1 cells, IP1 TR-FRET (IP-One), carbachol + lithium; Potency, µM (series often up to 59.4 µM), inactives show at the highest dose activity, negative = IMPase inhibition, most hits filed as inhibitors; 210,000 tested, 0.35% active; AID 1457; active = well fitted curve in the direction sought with a large enough effect; inconclusive = small, poorly fitted or top-dose-only effect, or another doubt; inactive = no such curve, though single readings can be large; an effect the other way counts as inactive or inconclusive;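 also: IP1 builds up when IMPase is blocked and the TR-FRET signal falls; potency is read from the fitted curve at half-maximal effect; plate controls were basal vehicle for no effect and high inhibitor control for full effect; nearly all actives have a fitted effect of over 50% in size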
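Readout is a homogeneous TR-FRET IP1 immunoassay (Ex 320, Em 665 and 620), where raised cytosolic IP1 lowers signal. Cells were CHO-M1 treated 30 min at 37C with test compounds plus a little lithium; AC50 values came from Hill-equation fitting.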
12-hLO inh: blocks human 12-lipoxygenase activity; purified 12-hLO, xylenol orange hydroperoxide absorbance; Potency, µM (highest dose often 57.1 µM), for the others: top-dose activity change, negative = inhibition, most hits filed as inhibitors; 150,000 tested, 0.12% active; AID 1452; active = well fitted curve in the direction sought with a large enough effect; inconclusive = small, poorly fitted or top-dose-only effect, or another doubt; inactive = no such curve, though single readings can be large; an effect the other way counts as inactive or inconclusive; also: potency is read from the fitted curve at half-maximal effect; nearly all actives have a fitted effect of over 55% in size
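Purified human 12hLO (150 nM final) was preincubated with compounds for 15 min at room temperature in 25 mM Hepes pH 7.0, 0.01% Triton X-100, then reacted with 40 uM arachidonic acid for 30 min. Hydroperoxide was detected with ferrous iron/xylenol orange.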
IMPase inh: IMPase inhibition in cells; 120,000 tested, under 10 active; CHO-M1 cells, IP1 accumulation, HTRF TR-FRET ratio; inhibition (IP1 accumulation), % at 46.1 µM; P97697; active = well fitted curve in the direction sought with a large enough effect in the signal ratio, not every such curve was filed as active; inconclusive = small, poorly fitted or top-dose-only effect, or a change in a side signal; inactive = no such curve, though single readings can be large or run the other way; the % refers to the signal ratio;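 also: cells stimulated with carbachol in lithium chloride buffer; plate controls were DMSO basal wells for no effect and reference inhibitor wells for full effect; higher means more IMPase inhibition seen as more IP1 and lower FRET ratio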
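CHO-M1, 2000 cells/well, cultured 16–30 h; cpd up to 46 uM; carbachol (50 uM solution, stimulation buffer w/ 50 mM LiCl, pH 7.4), 30 min 37C; IP-One TR-FRET, 10 min RT; Ex 320/Em 665, 620; Hill-fit AC50.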
The depositor's hits bear a star; ? = inconclusive; . = not tested or not shown; [ ] = dose if it differs, or a comment. Hits are enriched below; roughly 11% of the tested compounds scored in any of these assays. Unless noted, calls follow the shape of the dose curve; as a rule, active = well fitted inhibition curve with a large enough effect (not every such curve was filed as active); inconclusive = small, poorly fitted or top-dose-only effect, or another doubt; inactive = no such curve, though single readings can be large or run the other way. Unless noted, % is scaled to controls: 0 for no effect and ±100 for the full control effect.

SMILES | HPGD block | PNC inhibitor | ALDH1A1 inh | IMPase Li inh | 12-hLO inh | IMPase inh
Cc1ccc(-n2c(=O)c3sccc3n(Cc3cc(=O)n4cc(Cl)ccc4n3)c2=O)cc1F | ? | -83* | -4% | -2% | -7% | 5
CN(C)Cc1nnnn1-c1cccc(-n2nnnc2CN(C)C)c1 | . | . | -10% | . | . | .
COCCn1nnnc1C(c1cccs1)N1CCCC(C)C1 (stereo not given) | . | . | 11µM* | 5% | . | .
Cc1onc(C(=O)N2CCOCC2)c1[N+](=O)[O-] | . | . | 25µM* | 1% | . | .
Cc1ccc(C2(O)CN(c3ccccc3C)C3=[N+]2CCS3)cc1 (stereo not given) | -1% | 16 | 20µM* | 9% | -6% | 0
CC(=O)OCCSc1c(-c2ccccc2)c2cc(Cl)ccc2[nH]c1=O | . | ? | 14µM* | . | -4% | -1
CCCSC1=C(C#N)C(c2ccccc2C)CC(=O)N1 (stereo not given) | ? | 50 | ? | -9%[38.3 µM] | 4% | -1
O=C(CCC1CCCC1)Nc1ccccc1-c1ccccc1 | -8% | 18 | 20µM* | 14% | -3% | .
O=C(Nc1cnn(Cc2ccc(Cl)cc2)c1)c1ccc([N+](=O)[O-])cc1 | -13% | ? | 5% | 6%[38.3 µM] | -12% | 8
COc1cccc(-c2ccc3ncnc(NCCNC(C)=O)c3c2)c1 | . | . | ? | -1% | . | .
N#CCC(=O)NN=C1CCCCCCCCCCC1 | -12% | 19 | 3.2µM* | 9%[38.3 µM] | 0% | 3
CC(=O)N1N=C(c2ccccc2)CC1c1cn(Cc2ccccc2)c2ccccc12 (stereo not given) | -13% | ? | 28µM* | 7% | 3% | .
N#CCCn1c(=O)c(-c2ccccc2)nc2cnc(OCc3ccccc3)nc21 | ? | . | ? | 11µM* | -7% | .
O=C(NNc1nc2ccccc2nc1C(F)(F)F)c1ccccc1 | -8% | 27 | ? | 10%[38.3 µM] | 4% | 2
CCC1=NN=C(c2ccc(F)cc2)C(c2c[nH]c3ccccc23)N1O (stereo not given) | -11% | -100* | ? | 3% | -7% | -19
COc1ccc(CCN(C)CCCN2CC(c3ccccc3)CC2=O)cc1OC (stereo not given) | . | . | -7% | 4% | . | .
Cc1ccc(S(=O)(=O)N2CCCC(C(=O)Nc3cccnc3)C2)cc1 (stereo not given) | -8% | -15 | 4% | 33%[38.3 µM] | 0% | 9
Cc1c(NC(=O)C2CCCO2)cccc1[N+](=O)[O-] (stereo not given) | -3% | -85* | 0% | -1% | -6% | 5
CCOc1ccc(C(=O)NC(=S)Nc2ccccc2N2CCCCC2)cc1[N+](=O)[O-] | -19% | 28 | ? | 2% | -4% | .
COc1ccc(N2C(=O)[C@H]3CCC=C[C@H]3[C@@H]2c2ccccc2Br)cc1 | -20% | . | 7.1µM* | 10% | -2%[0.00818 µM] | .
O=C(CSc1ccccn1)Nc1nc2ccccc2s1 | -5% | 34 | -7% | 4% | 5% | .
CCOC(=O)C1=C(c2cccc(Oc3ccccc3)c2)NC(=S)NC1C (stereo not given) | -26% | 3 | 0.32µM* | 35%[38.3 µM] | ? | 0
Fc1ccc(C(NCCc2ccccc2)c2nnc(-c3ccccc3Cl)o2)cc1 (stereo not given) | . | . | . | . | . | 7
O=C(N/N=C/c1ccc2c(c1)OCO2)c1cc(-c2ccc(F)cc2)nc2ccccc12 | ? | -96* | -7% | -11% | 2% | .
CCOc1cc2c(cc1OCC)C(c1ccc(OC)cc1)N(c1ccccc1)C(=O)C2 (stereo not given) | -16% | -15 | 4% | 6% | 1% | 4
SMILES | HPGD block | PNC inhibitor | ALDH1A1 inh | IMPase Li inh | 12-hLO inh | IMPase inh
Cc1ccc(Cl)cc1N1CCN(C(=O)c2cn(C3CCCCC3)c(=O)c3c2c2ccccc2n3C)CC1 | . | . | . | . | . | 0
O=c1cnc2cnc(Oc3cccc(Cl)c3)nc2n1C1CC1 | -7% | . | -14% | 4% | 0% | .
O=C1C=CC(=O)N1CCNc1ncc(C(F)(F)F)cc1Cl | . | . | 0.63µM* | 20% | . | .
CC1=NCCN1S(=O)(=O)c1c(C(C)C)cc(C(C)C)cc1C(C)C | . | . | 2.2µM* | 22% | . | .
COc1ccc(C(=O)CSc2nnc(-c3ccccn3)n2Cc2ccco2)cc1 | . | -28 | 22µM* | . | -2% | 12
CC1=C(C(=O)OC2CCCCCC2)C(c2ccc(Cl)cc2Cl)CC(=O)N1 (stereo not given) | . | . | . | . | . | -4
COc1cc2c(cc1OC)C(CSc1ccccc1C(=O)O)=NC(C)(C)C2 | . | . | ? | 5% | . | .
CCOc1ccc(C(=O)N2CCN(Cc3ccccc3)CC2)cc1 | -18% | 18 | -11% | 12%[38.3 µM] | -4% | 1
C=CC(C)(O)CCCC(C)CCCC(C)CCCC(C)C (stereo not given) | -1% | . | -2% | 6% | -2% | 7
O=C(O)c1ccccc1NS(=O)(=O)c1ccc(Cl)c(Cl)c1 | -2% | . | 3% | . | -3% | .
COC(C(=O)Nc1ccc(F)cc1F)c1ccccc1 (stereo not given) | -2% | 0 | -7% | 2%[38.3 µM] | -3% | 5
[S-]C(=Nc1ccc(Cl)cc1)N[n+]1ccccc1 | 6.3µM* | -23 | 4% | -5% | 1% | .
CC(=O)NC1C(OCCOc2ccc(Cl)cc2Cl)OC(COC(C)=O)C(OC(C)=O)C1OC(C)=O (stereo not given) | -5% | 24 | 1% | 3%[38.3 µM] | -5% | 8
N#Cc1ccccc1OC[C@H](O)CNCCNC(=O)Nc1ccccc1 | -3% | . | -6% | 4% | 1% | 2
COc1cc(-c2nnc(COc3ccc4cc(Br)ccc4c3)o2)cc(OC)c1OC | -25% | ? | 1% | 14µM* | -4% | ?
CCc1cc2c(-c3ccccc3)cc(=O)oc2cc1OC(=O)c1cccs1 | 3.2µM* | 89 | -1% | -4% | 4% | .
CCc1ccc(NC(=O)CSc2nc3cc(C(=O)OC)ccc3c(=O)n2CC2CCCO2)cc1 (stereo not given) | -22% | -28 | ? | 14µM* | -5% | 0
O=Cc1cccc(Br)c1 | -8% | . | ? | 4% | 0% | .
NCCOB(c1ccccc1)c1ccccc1 | -25% | . | ? | 29% | ? | 13
CCC(C)Nc1nc(-c2ccc3c(c2)NC(=O)CO3)cs1 (stereo not given) | -7% | -22 | 3.5µM* | -5%[38.3 µM] | -12% | 4
CCOc1ccc(OCC(=O)c2c(O)c3ccccc3oc2=O)cc1 | 13µM* | 6 | 8.9µM* | -6%[38.3 µM] | -13% | 0
O=C(N/N=C/c1cccnc1)c1cc(-c2cccs2)nc2ccccc12 | ? | -25 | ? | 11% | -11% | .
CN1CCN(C2=Cc3cc(Cl)ccc3Sc3cc(F)ccc32)CC1 | -29% | 43 | -10% | 32% | -4% | 25
O=C(CSc1cccc[n+]1[O-])Nc1ccc(C(F)(F)F)cc1[N+](=O)[O-] | . | . | ? | 3% | . | .
CCOC(=O)C1(C)/C(=N/Nc2cccc(Cl)c2)C(=O)C(=O)N1c1ccccc1 (stereo not given) | 32µM* | 21 | ? | -7%[38.3 µM] | 3.2µM* | 8
